From ChEMBL document CHEMBL4513216, “Probing the Open Global Health Chemical Diversity Library for Multistage-Active Starting Points for Next-Generation Antimalarials” (ACS Infect Dis, 2020)
The campaign covered roughly 69,000 compounds. About 8,600 (12%) showed an effect of 50% or more. Many of the other results were omitted from the sample, so strong results are more common in it than they were.

tested on: Plasmodium berghei; assay: Screen against P. berghei liver stage (PbLuc), transformed with Luciferase, at 10uM; format: functional, HepG2; conditions: tested at 10 uM

Row | Structure (SMILES) | INHIBITION [%]
1 | O=C(C1CC1)N(CCc1ccccc1)C1CCOC1 (configuration not stated) | -28.6
2 | O=C1CCC2(CCOC2)CN1Cc1nc2ccc(Cl)cc2[nH]1 (configuration not stated) | 27.9
3 | CC(C)c1cc(C(=O)N2CCCC(c3cc(=O)nc4n3CCC4)C2)no1 (configuration not stated) | 18.4
4 | Cc1cc(NC(=O)C2CCCN(C(=O)NCC(C)C)C2)ccn1 (configuration not stated) | -15.8
5 | O=C(O)[C@]12CCCN(Cc3ccsc3)C[C@H]1CN(c1ncccn1)C2 | -10.3
6 | Cn1cc(CN2C[C@@H]3CCCO[C@@H]3[C@H](N3CCCC3=O)C2)cn1 | -3.51
7 | CN(C)C1COC2(CCN(Cc3nccs3)CC2)C1 (configuration not stated) | 11.5
8 | CCN(Cc1ccncc1)c1cc(C2CCN2C(C)=O)nc(C)n1 (configuration not stated) | 19.775
9 | CCc1ccc(C(=O)N2CCC(c3nncn3CC)CC2)s1 | 9.14
10 | O=S(=O)(CCCN1CCc2c(ncn2C2CC2)C1)c1ccccc1 | -27.5
11 | Cc1ccc(OCCCNC(=O)C(C)Sc2nncn2C)cc1 (configuration not stated) | 50.8
12 | CCOC(=O)[C@]12CCCN(Cc3cccs3)C[C@H]1CN(C(C)=O)C2 | 51.4
13 | CN(C)C(=O)N1C[C@@H]2CC[C@H]1CN(C1Cc3ccccc3C1)C2 | -57.9
14 | Cc1cc(C(O)CCNC(=O)c2ccc(Cl)s2)c(C)o1 (configuration not stated) | -1.04
15 | Cc1cnc(CN(C)C2CCCN(c3cccnn3)C2)cn1 (configuration not stated) | 3.19
16 | COc1ccc(-c2noc(CN3CCCC3Cn3cccn3)n2)cc1 (configuration not stated) | 29.7
17 | Cc1cc(O)nc(C2CN(CC3(O)CCOCC3)CCO2)n1 (configuration not stated) | -34.6
18 | Cc1cc(O)nc(C2CN(CCO)CCO2)n1 (configuration not stated) | 50.8
19 | CCc1cc(NC2CCC(N)CC2)n2nc(C)c(C)c2n1 (configuration not stated) | 14.1
20 | CCCc1noc(CCC(=O)N2CCCC(c3ccn[nH]3)C2)n1 (configuration not stated) | 16.8
21 | CN(C)c1ncc2c(n1)C1(CCN(Cc3ccccc3F)C1)COC2 (configuration not stated) | 23.6
22 | CN(CC(C)(C)O)C1CCCN(Cc2noc(C3CC3)n2)C1 (configuration not stated) | 25.1

Row | Structure (SMILES) | INHIBITION [%]
23 | CN(C)c1nc(N)nc(CN2CCC(c3nc4ccccc4o3)CC2)n1 | 45.4
24 | CC(=O)N(C)CCCc1cc(-c2ccccc2)no1 | 24.75
25 | CN(Cc1nc(C2CC2)no1)C1CCCN(c2cccnn2)C1 (configuration not stated) | 53.5
26 | c1cnnc(N2CCCC(NCc3nc(-c4ccco4)no3)C2)c1 (configuration not stated) | 55.5
27 | CN(C)c1ncccc1C(=O)N1CCCC1Cn1cccn1 (configuration not stated) | -21.5
28 | O=C(NCc1nnc2n1CCCCC2)N1CCc2ccccc2C1 | 41.2
29 | N#CCSCCCN1CCN(C(=O)C2CCCC2)CC1 | 50.7
30 | CCN1CCN(S(=O)(=O)c2cc(C)c(Cl)cc2C)CC1 | 49.7
31 | Cc1ccc(-c2csc(N)c2C#N)c(C)c1 | 40.9
32 | Cc1ccsc1CN(C)C(=O)Cn1nc(-c2ccc(F)cc2)oc1=O | 22.1
33 | Cn1ccnc1CN1CCN(CCOc2ccccc2C#N)CC1 | 44.8
34 | O=C(CC1CC2(CCN(CC3CC3)CC2)Oc2ccccc21)NC1CC1 (configuration not stated) | 7.5
35 | CC(=O)N1CCC(NC(=O)Cc2csc(C(C)(C)C)n2)CC1 | 5.91
36 | CN(C)c1ncnc2c1CCN(S(=O)(=O)c1cccc3nsnc13)C2 | 31.6
37 | CNC(=O)CN1CCC(OCc2ccc(Cl)c(Cl)c2)CC1 | 65.6
38 | CC(NC(=O)c1ccc(Cl)cc1)c1nnc(SCC(N)=O)n1C (configuration not stated) | 12.315
39 | Cc1ccc(OCCCNC(=O)NC(C)c2nncn2C)cc1 (configuration not stated) | 38.7
40 | COc1ccc(C(=O)C2CCCN(CCCn3cccn3)C2)c(OC)c1 (configuration not stated) | 25.4
41 | O=C(c1cc2c(F)cccc2[nH]1)N1CCCCC1Cn1cccn1 (configuration not stated) | -4.94
42 | CCOc1ccc(Br)cc1C1CCCN1 (configuration not stated) | 16.8
43 | CN1CC(=O)N(C2CCNCC2)Cc2c(NC3CCC3)ncnc21 | -13
44 | Cc1nc(C(=O)N2CCN(c3ccc(Cl)c(Cl)c3)CC2)cs1 | 90.3

Row | Structure (SMILES) | INHIBITION [%]
45 | O=S(=O)(c1cncc(F)c1)N1CCSC2(CCCCC2)C1 | 28.5
46 | CC(C)CCS(=O)(=O)N1CCCC(c2nncn2C(C)C)C1 (configuration not stated) | 44.9
47 | COCCn1cncc1Cn1ncc2ccccc2c1=O | 13
48 | CCNc1cc2c(nn1)CCN(C(=O)c1cc3cc(C)ccc3o1)C2 | 68.8
49 | CC(C)c1noc(CCCC(=O)N2CCN(Cc3ccccn3)CC2)n1 | 40
50 | CN1[C@H](CN2CCCC2)C[C@@H]2CN(C(=O)Cc3ccsc3)CC[C@@H]21 | -8.51
51 | CCC(CC)(CNC(=O)OC(C)(C)C)NC(=O)c1cnccn1 | 67.4
52 | Cc1cnn(CC2CCCCN2C(=O)c2cnc3n[nH]c(C)c3c2)c1 (configuration not stated) | -14
53 | CS(=O)(=O)NC(=O)c1ccn(-c2cccc(Br)c2)n1 | 16.3
54 | CC(NCCN1CCN(C(=O)C2CCCC2)CC1)c1cnn(C)c1 (configuration not stated) | 17.1
55 | Cc1ccc(Oc2ncccc2CNC(=O)C2COC(=O)N2)c(F)c1F (configuration not stated) | 12.9
56 | CC(C)c1nc(C2CCCN(C(=O)CCn3ccnc3)C2)no1 (configuration not stated) | 56.1
57 | CN(C)S(=O)(=O)c1ccc(CNC(=O)C2CC(=O)N(C(C)(C)C)C2)cc1 (configuration not stated) | -3.305
58 | Cc1cnc(N2CCC3(CC2)CN(Cc2cccs2)CCO3)nc1 | 58.3
59 | COCCn1ccc2c(C(=O)Nc3nc4c(s3)CCC4)cccc21 | 79.2
60 | O=C1CCC(=O)c2oc3ccccc3c2N1 | -23
61 | c1ccc(CCc2noc(CN3CCC(N4CCSCC4)CC3)n2)cc1 | 7.97
62 | CC(Cn1cccn1)n1cnc2cccc(F)c2c1=O (configuration not stated) | 30
63 | Cc1ccccc1C(N)c1ccncc1 (configuration not stated) | -1.38
64 | CN1CCN(C[C@@H]2CN(C3Cc4ccccc4C3)C[C@@H]2CO)CC1 | 8.51
65 | CN1CCC(NC(=O)CC2CN(Cc3ccccc3)CCO2)CC1 (configuration not stated) | 9.41
66 | CSc1ccc(Cl)c(C(=O)N2CCCC(CNS(C)(=O)=O)C2)c1 (configuration not stated) | 41.4

Row | Structure (SMILES) | INHIBITION [%]
67 | Cc1nc(CN2CCC3(CCN(Cc4cnn(C)c4)CC3)C2=O)cs1 | -22.1
68 | O=C(c1ncc[nH]1)N1CCC(n2cc(-c3ccccn3)nn2)CC1 | 6.88
69 | Cc1ccc(C(=O)NS(=O)(=O)c2cc(F)ccc2F)c(=O)[nH]1 | -1.14
70 | Cn1nccc1-c1cnc2n1CCNC21CCN(C(=O)C2(C)CC2)CC1 | 13.1
71 | C[C@]1(O)CCN(Cc2ncccc2F)C[C@@H]1Oc1ccccc1 | -11.7
72 | COc1cccc(C(=O)C2CCCN(c3cc(C#N)ccn3)C2)c1 (configuration not stated) | 59.4
73 | CCNc1cc2c(nn1)CCN(C(=O)c1cc3cccc(C)c3o1)C2 | 70.8
74 | CCNc1nc(-c2cccnc2)c(-c2ccnc(N3CCOCC3)n2)s1 | 39.7
75 | Cn1cnc2c1C(COCC1CC1)CN(c1ncccn1)C2 (configuration not stated) | -32
76 | Fc1ccccc1Cc1noc(CN2CCC(N3CCSCC3)CC2)n1 | 75.2
77 | CC(C)n1ccc2c(C(=O)NC3CN4CCC3CC4)cccc21 (configuration not stated) | 50.8
78 | CC(C)C(C)(CNC(=O)OC(C)(C)C)NC(=O)c1cnccn1 (configuration not stated) | 0.705
79 | CC(C)(C)c1n[nH]cc1CNC1CCC(O)CC1 (configuration not stated) | 5.87
80 | CC1CCCCN1S(=O)(=O)NCCNC(=O)c1ncccc1O (configuration not stated) | -27.3
81 | CC(C)(C)c1oc(C(N)=O)cc1CN1CCOC(C(F)(F)F)C1 (configuration not stated) | 22.5
82 | CC(CN1CCOCC1)n1cncc1-c1ccc2c(c1)CCCN2C (configuration not stated) | -16
83 | O=C(NCC(F)F)c1ccc(S(=O)(=O)NCCc2c[nH]cn2)cc1 | 10.4
84 | O=S(=O)(NCCc1ccccc1F)N1CCOCC1 | 53.8
85 | O=C(CCc1nc2ccccc2[nH]1)NC1CCOC2(CCOCC2)C1 (configuration not stated) | 47.6
86 | CNC(=O)c1sc2ccccc2c1CC1CCCN1Cc1cnc(C)s1 (configuration not stated) | 24.69
87 | COc1ccc(CN2CCN(C(C)=O)CC3(CC(=O)N(C)C3)C2)cc1 (configuration not stated) | -7.6
88 | CC(Cn1ccnc1)NCc1cc(Br)c2c(c1)OCO2 (configuration not stated) | -7.72

Row | Structure (SMILES) | INHIBITION [%]
89 | O=C(NC1CCCCC1)N1CCC(n2cc(-c3ccccn3)nn2)CC1 | 83.5
90 | CC(C)(C)c1n[nH]c(C2CN(C(=O)CCc3ccco3)CCO2)n1 (configuration not stated) | 18.15
91 | Cc1sc(CNS(N)(=O)=O)nc1-c1ccc(Cl)cc1 | -20.6
92 | O=C(NC1CC1)c1cc(C2CCCN(Cc3ccccn3)C2)no1 (configuration not stated) | -8.12
93 | c1cnnc(N2CCCC(NCc3cccc4c3OCCCO4)C2)c1 (configuration not stated) | 11.9
94 | CC(C)c1nnc(NC(=O)N2CCCC2c2ccncc2)s1 (configuration not stated) | -32.3
95 | CC(C)(C)c1nc(CC(=O)Nc2cnccc2O)cs1 | 52.5
96 | CC[C@H](C)[C@@H](CO)NC(C)Cc1ccc(C)cc1 (some centres not stated) | 41.7
97 | CCN1CCN(C(=O)NCc2cc[nH]n2)CC1 | -29.7
98 | Cc1cccc(OCC(O)CN2CCC(Cn3cccn3)CC2)c1 (configuration not stated) | 47.1
99 | Cc1ncsc1CCN(C)Cc1ccc(CO)o1 | 57.6
100 | Cc1cc(NC(=O)CCn2cncn2)no1 | 44.3
101 | O=C1CCC(C(=O)Nc2cnn(-c3ccccc3Cl)c2)N1 (configuration not stated) | 19.7
102 | O=C(COc1ccc(C(F)(F)F)cc1)N1CCOCC1c1ncon1 (configuration not stated) | 11.9
103 | Cc1oc(C(=O)O)cc1S(=O)(=O)Nc1cc(Br)ccc1Cl | 38.8
104 | O=C1COC2(CCN(C(=O)c3ccco3)CC2)CN1Cc1ccccn1 | 28.2
105 | Cc1cccc(N2CCC(N3CCCC4(CN(C)C(=O)O4)C3)CC2)c1C (configuration not stated) | 36.7
106 | COC(=O)C1Cc2nc[nH]c2CN1Cc1ccc(Sc2ncccn2)o1 (configuration not stated) | 35.7
107 | CC1(C)CN(C(=O)Nc2ccc(Cn3cccn3)cc2)CCO1 | 49.9
